Compound activity from PubChem.
The list is not random: actives were taken first. Their share in the collection is about 18%.
TDP1 cell noCPT – qHTS for Inhibitors of human tyrosyl-DNA phosphodiesterase 1 (TDP1): qHTS in cells in absence of CPT; DT40 Tdp1-/- hTDP1 cells, no CPT, ATP luminescence, 48 h; Potency, µM (series often up to 46.2 µM), most hits filed as inhibitors; 420,000 tested, 15% active; also: nearly all actives have a fitted effect of over 55% in size
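No-CPT arm: Tdp1-/-;hTDP1 DT40 cells (400/well) plus compounds, incubated ≥48 hr at 37 °C. Readout CellTiter-Glo luminescence.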
CtBP-E1A inh – qHTS Assay for Inhibitors of the CtBP/E1A Interaction; CtBP / adenovirus E1A interaction (AlphaScreen); AlphaScreen GST-E1A/His-CtBP binding, 1536-well; active compounds read low; activity change, % (test concentration not listed); 340,000 tested, 0.49% active; in the data active = activity change below about -65%; inconclusive = mostly about -30% to -63%
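GST-E1A and His-tagged CtBP (125 nM each as 5X stock) were preincubated with pin-transferred compound for 2 h at 37 °C in the dark, then glutathione donor and nickel acceptor beads were added for 1 h before AlphaScreen reading.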
Six1-Eya2 inh – qHTS Assay for Inhibitors of the Six1/Eya2 Interaction; Homeobox protein SIX1 (Homo sapiens) + Protein phosphatase EYA2 (Homo sapiens), …; 360,000 tested, 0.56% active; AlphaScreen GST-Six1/His-Eya2 binding, biochemical; active compounds read low; activity change, % (test concentration not listed); in the data active = activity change below about -65%; inconclusive = mostly about -30% to -63%
Target sequence (O00167 whole entry, looked up): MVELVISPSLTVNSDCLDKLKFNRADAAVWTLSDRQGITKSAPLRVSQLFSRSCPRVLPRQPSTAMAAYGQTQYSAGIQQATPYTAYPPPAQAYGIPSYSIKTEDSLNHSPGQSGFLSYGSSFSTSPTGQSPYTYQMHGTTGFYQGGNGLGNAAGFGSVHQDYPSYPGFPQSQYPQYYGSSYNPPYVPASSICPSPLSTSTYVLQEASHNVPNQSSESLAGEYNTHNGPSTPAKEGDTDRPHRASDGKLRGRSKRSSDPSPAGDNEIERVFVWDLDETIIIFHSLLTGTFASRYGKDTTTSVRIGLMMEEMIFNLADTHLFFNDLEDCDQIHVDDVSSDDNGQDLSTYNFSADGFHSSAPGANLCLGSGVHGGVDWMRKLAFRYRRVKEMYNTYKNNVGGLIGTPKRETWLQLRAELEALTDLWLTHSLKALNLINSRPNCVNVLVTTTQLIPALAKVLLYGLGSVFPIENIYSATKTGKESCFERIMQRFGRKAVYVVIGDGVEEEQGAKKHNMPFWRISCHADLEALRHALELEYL
Target sequence (Q15475 whole entry, looked up): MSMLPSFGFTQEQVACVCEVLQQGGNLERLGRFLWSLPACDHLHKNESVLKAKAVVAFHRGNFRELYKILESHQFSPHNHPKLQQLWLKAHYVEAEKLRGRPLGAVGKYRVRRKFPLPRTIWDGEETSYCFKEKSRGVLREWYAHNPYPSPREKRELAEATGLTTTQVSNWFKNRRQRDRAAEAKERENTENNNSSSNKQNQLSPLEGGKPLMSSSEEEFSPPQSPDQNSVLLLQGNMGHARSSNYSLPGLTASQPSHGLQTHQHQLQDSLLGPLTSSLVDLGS
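Six1/Eya2 binding was read as AlphaScreen signal after compounds were pinned into GST-Six1 plus His-tagged Eya2 (5X stock 250/500 nM) in pH 8.0 Tris/NaCl/TCEP buffer, beads added, then incubated 1 h, 37 C, dark.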
DT40 TDP1 CPT – qHTS for Inhibitors of human tyrosyl-DNA phosphodiesterase 1 (TDP1): qHTS in cells in presence of CPT. chicken DT40 Tdp1-/-;hTDP1 cells + 20 nM CPT, ATP luminescence, 48 h. Potency, µM (titrated, usually from 46.2 µM), hits mostly inhibitors. 420,000 tested, 12% active. AID 686979, 2013; also: nearly all actives have a fitted effect of over 55% in size
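Chicken DT40 Tdp1-/- cells stably complemented with human TDP1 were seeded at 400 cells/well in medium containing 20 nM camptothecin, exposed to pin-transferred compounds, and grown at 37 °C for at least 48 hr. Viability was read as ATP luminescence.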
IL-1B inflam inh – qHTS for Inhibitors of Inflammasome Signaling: IL-1-beta AlphaLISA Primary Screen | THP-1 LPS/ATP IL-1B secretion, AlphaLISA, 16 h; active compounds read low | activity change, % at 57.5 µM | 360,000 tested, 4.7% active | AID 743279, 2014; in the data active = activity change below about -50%; inconclusive = mostly about -30% to -49%
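THP-1 cells pretreated 1 hr with compounds (up to 57.5 uM final), then stimulated with LPS (250 ng/mL final) plus ATP (1.25 mM final); secreted IL-1B measured by AlphaLISA after 16 hr, decreased signal indicating inhibition.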
TDP1 inh – qHTS Assay for Inhibitors of Tyrosyl-DNA Phosphodiesterase (TDP1); recombinant TDP1, AlphaScreen DNA substrate cleavage; Potency, µM (titrated, usually from 130 µM), hits mostly inhibitors; Tyrosyl-DNA phosphodiesterase 1 (Homo sapiens), Q9NUW8; 350,000 tested, 0.28% active; AID 485290, 2010; also: nearly all actives have a fitted effect of over 40% in size
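E. coli-derived human Tdp1, 1 nM final. Cpd preinc 15 min RT; substrate 15 nM final, 5 min RT; AS bead mix 10 ug/ml final, 10 min RT. Signal loss = tyrosine-FITC cleavage. No-enzyme wells = max signal.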
Numbers stand for hits; [ ] = dose if it differs, or a comment. Unless noted, calls follow the shape of the dose curve; as a rule, active = well fitted curve in the direction sought with a large enough effect; inconclusive = small, poorly fitted or top-dose-only effect, or another doubt; inactive = no such curve, though single readings can be large; an effect the other way counts as inactive or inconclusive.

How did O=C(Cn1nc(C(=O)O)c2ccccc2c1=O)Nc1cccc(S(=O)(=O)N2CCCCC2)c1 do in these assays?
TDP1 cell noCPT: inactive; CtBP-E1A inh: inconclusive; Six1-Eya2 inh: inconclusive; DT40 TDP1 CPT: inactive; IL-1B inflam inh: inactive; TDP1 inh: inactive

What do the screens show for `Cc1cc(=O)oc2cc(OCC(=O)OCC(=O)Nc3ccccc3Br)ccc12`?
TDP1 cell noCPT: inactive; CtBP-E1A inh: inactive; Six1-Eya2 inh: inactive; DT40 TDP1 CPT: inactive; IL-1B inflam inh: inactive; TDP1 inh: inactive

Results for CCSC1(SCC)N=C(N)C2(C#N)C(c3ccccc3)NC3=C(CCC3)C12C#N (configuration not stated) ?
TDP1 cell noCPT: inactive; CtBP-E1A inh: inactive; Six1-Eya2 inh: inactive; DT40 TDP1 CPT: inactive; IL-1B inflam inh: inactive; TDP1 inh: inactive

How did O=C(CCC(=O)Nc1cccc(Cl)c1)N/N=C/c1cc([N+](=O)[O-])ccc1O do in these assays?
TDP1 cell noCPT: inconclusive; CtBP-E1A inh: inactive; Six1-Eya2 inh: inconclusive; DT40 TDP1 CPT: inconclusive; IL-1B inflam inh: inactive; TDP1 inh: inactive

What do the screens show for `CC(=O)Nc1ccc(-c2ccnc3c2CC(C)(C(=O)NCc2ccncc2)O3)cc1` (configuration not stated)?
TDP1 cell noCPT: inactive; CtBP-E1A inh: inactive; Six1-Eya2 inh: inactive; DT40 TDP1 CPT: inactive; IL-1B inflam inh: inactive

How did O=C(CCN1CCN2CCCC2C1)N1c2ccccc2Sc2ccc(Cl)cc21 (configuration not stated) do in these assays?
TDP1 cell noCPT: inconclusive; CtBP-E1A inh: inactive; Six1-Eya2 inh: inactive; DT40 TDP1 CPT: inconclusive; IL-1B inflam inh: inactive; TDP1 inh: inactive

What do the screens show for `COc1ccc(-c2c(C)nn3c(N4CCOCC4)cc(C)nc23)cc1OC`?
TDP1 cell noCPT: inactive; CtBP-E1A inh: inactive; Six1-Eya2 inh: inactive; DT40 TDP1 CPT: inactive; IL-1B inflam inh: inactive

What do the screens show for `Cc1cccc(CSc2nc(N)c(C#N)c(-c3cccs3)c2C#N)c1`?
TDP1 cell noCPT: inconclusive; CtBP-E1A inh: inactive; Six1-Eya2 inh: inactive; DT40 TDP1 CPT: inconclusive; IL-1B inflam inh: -54; TDP1 inh: inactive

Results for COC(=O)c1ccc2c(=O)n(CCCCCC(=O)N3CCN(c4ccccc4)CC3)c(=O)[nH]c2c1 ?
TDP1 cell noCPT: 10µM; CtBP-E1A inh: inactive; Six1-Eya2 inh: inactive; DT40 TDP1 CPT: 18µM; IL-1B inflam inh: inactive; TDP1 inh: inactive

What do the screens show for `CCCOc1ccccc1C(=O)N(Cc1ccco1)C1CCS(=O)(=O)C1` (configuration not stated)?
TDP1 cell noCPT: 18µM; CtBP-E1A inh: inactive; Six1-Eya2 inh: inactive; DT40 TDP1 CPT: inconclusive; IL-1B inflam inh: inactive; TDP1 inh: inactive

What do the screens show for `CCOC(=O)c1cnc2cc(-c3ccc(C)cc3)nn2c1-c1ccccc1`?
TDP1 cell noCPT: inconclusive; CtBP-E1A inh: inactive; Six1-Eya2 inh: inactive; DT40 TDP1 CPT: inconclusive; IL-1B inflam inh: inactive

What do the screens show for `CC1CN(C(=O)Nc2ccc(C(=O)NCCc3ccccc3)cc2)c2ccccc2S1` (configuration not stated)?
TDP1 cell noCPT: inconclusive; DT40 TDP1 CPT: inconclusive; TDP1 inh: inactive

How did CN(C)c1cccc2c1C(=O)c1ccccc1C2=O do in these assays?
TDP1 cell noCPT: inconclusive; CtBP-E1A inh: -85.1; Six1-Eya2 inh: -85.7; DT40 TDP1 CPT: inactive; IL-1B inflam inh: inconclusive; TDP1 inh: inactive

Results for Cc1cc(O)c(C(=O)/C=C/c2cccc([N+](=O)[O-])c2)c(=O)o1 ?
TDP1 cell noCPT: inconclusive; CtBP-E1A inh: inactive; Six1-Eya2 inh: inactive; DT40 TDP1 CPT: inconclusive; IL-1B inflam inh: inactive

How did Cc1sc2ncnc(SCC(=O)NCC3CCCO3)c2c1C (configuration not stated) do in these assays?
TDP1 cell noCPT: 5.17µM; CtBP-E1A inh: inactive; Six1-Eya2 inh: inactive; DT40 TDP1 CPT: 0.259µM; IL-1B inflam inh: inactive; TDP1 inh: inactive

What do the screens show for `CN1CCN(C2Cc3cc(Cl)ccc3Sc3cc(F)ccc32)CC1` (configuration not stated)?
TDP1 cell noCPT: inconclusive; CtBP-E1A inh: inactive; Six1-Eya2 inh: inactive; DT40 TDP1 CPT: inconclusive; IL-1B inflam inh: -94

What do the screens show for `N#CCC(CNc1ncc(C(F)(F)F)cc1Cl)OC(=O)c1cccc([N+](=O)[O-])c1` (configuration not stated)?
TDP1 cell noCPT: inconclusive; CtBP-E1A inh: inactive; Six1-Eya2 inh: inactive; DT40 TDP1 CPT: inconclusive; IL-1B inflam inh: inactive; TDP1 inh: inactive

How did C[C@H]1CN([C@@H](C)CO)C(=O)CCCn2nncc2CO[C@H]1CN(C)C(=O)CCC(F)(F)F do in these assays?
TDP1 cell noCPT: inactive; CtBP-E1A inh: inactive; Six1-Eya2 inh: inactive; DT40 TDP1 CPT: inactive; IL-1B inflam inh: inactive

How did COc1ccc(/C=C/C(=O)NC(=S)NNC(=O)Cc2cccs2)cc1OC do in these assays?
TDP1 cell noCPT: inconclusive; CtBP-E1A inh: inconclusive; Six1-Eya2 inh: inactive; DT40 TDP1 CPT: 16µM; IL-1B inflam inh: inactive; TDP1 inh: inactive

Results for Cc1ccc(CSC2=Nc3ccccc3C3=NC(CC(=O)NCc4cccs4)C(=O)N23)c(C)c1 (configuration not stated) ?
TDP1 cell noCPT: 20.6µM; DT40 TDP1 CPT: 14.6µM; TDP1 inh: inactive

Results for O=Cc1c(Sc2ccccc2)nc2ccccn2c1=O ?
TDP1 cell noCPT: 16µM; CtBP-E1A inh: inactive; Six1-Eya2 inh: inactive; DT40 TDP1 CPT: inconclusive; IL-1B inflam inh: -114; TDP1 inh: inactive

How did CCCCN(CCCC)Cc1cc(=O)oc2cc(OC)ccc12 do in these assays?
TDP1 cell noCPT: inconclusive; CtBP-E1A inh: inactive; Six1-Eya2 inh: inactive; DT40 TDP1 CPT: inconclusive; IL-1B inflam inh: inactive

Results for CCOc1ccc2[nH]c3c(N4CCN(C(=O)c5ccco5)CC4)ncnc3c2c1 ?
TDP1 cell noCPT: 13µM; CtBP-E1A inh: inactive; Six1-Eya2 inh: inconclusive; DT40 TDP1 CPT: 16µM; IL-1B inflam inh: inactive; TDP1 inh: inactive

How did Cc1cccc(C2NC(=O)c3ccccc3N2)c1 (configuration not stated) do in these assays?
TDP1 cell noCPT: 5.17µM; CtBP-E1A inh: inactive; Six1-Eya2 inh: inactive; DT40 TDP1 CPT: 3.26µM; IL-1B inflam inh: inactive

How did CN(C(=O)COC(=O)C1CCN(S(=O)(=O)c2c(Cl)cccc2Cl)CC1)C1CCCCC1 do in these assays?
TDP1 cell noCPT: inactive; CtBP-E1A inh: inactive; Six1-Eya2 inh: inactive; DT40 TDP1 CPT: inconclusive; IL-1B inflam inh: inactive; TDP1 inh: inactive

How did CC(C)(C)c1ccc(NC(=S)NCc2cccnc2)cc1 do in these assays?
TDP1 cell noCPT: 14.6µM; CtBP-E1A inh: inactive; Six1-Eya2 inh: inactive; DT40 TDP1 CPT: inconclusive; IL-1B inflam inh: inactive; TDP1 inh: inactive

How did N/C(=N\NC(=O)c1ccc(F)cc1)c1cc2ccccc2oc1=O do in these assays?
TDP1 cell noCPT: inactive; Six1-Eya2 inh: inactive; DT40 TDP1 CPT: inactive; IL-1B inflam inh: inactive; TDP1 inh: inactive
